HGIII-sPLA2 inh – human group III sPLA2 inhibitors, primary screen, biochemical, QFRET, BODIPY PC-A2 liposome substrate. Group 3 secretory phospholipase A2 (Homo sapiens), Q9NZ20. QFRET BODIPY PC-A2 liposome hydrolysis, fluorescence. inhibition, % at 12.2 µM. 370,000 compounds, 0.56% hits;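 active means inhibition above mean plus 3 SD of compounds lying within the high and low control bounds, cut at about 19% in these data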;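 further: 0% = median of test compound wells and 100% = no enzyme DMSO wells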
ADAM17 inh – ADAM17 inhibitors, primary screen, biochemical, QFRET; Disintegrin and metalloproteinase domain-containing protein 17 (Homo sapiens), P78536; inhibition, % at 6.95 µM; recombinant ADAM17, EDANS/DABCYL FRET peptide cleavage; AID 720648, 2013; 370,000 compounds, 0.83% hits;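 active means inhibition above the mean of compounds lying between control limits plus 3 SD, set per campaign, cut at about 8.5% in these data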;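 further: 0% = DMSO-only wells as the low control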
proKLK7 act – proKLK7 zymogen activators, primary screen, biochemical, fluorescence intensity; Kallikrein-7 (Homo sapiens), P49862; purified proKLK7, EDANS-DABCYL substrate fluorescence; 100% is mature enzyme control, 0% vehicle; activation, % at 7 µM; 370,000 compounds, 0.9% hits;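 active means activation above the mean of all tested compounds plus 3 SD, computed per campaign excluding outliers beyond control limits, cut at about 13% in these data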
PLC-gamma1 inh – PLC-gamma1 enzyme inhibitors, primary screen, biochemical, fluorescence, purified enzyme | 370,000 compounds, 0.84% hits | fluorogenic substrate | inhibition, % at 12.2 µM | AID 720700, 2013; in the data active means inhibition above about 9.5%
PLC-beta3 inh – human PLC-beta3 inhibitors, primary screen, biochemical, fluorescence | 1-phosphatidylinositol 4,5-bisphosphate phosphodiesterase beta-3 (Homo sapiens), Q01970 | Purified PLC-beta3, fluorogenic substrate | inhibition, % at 12.2 µM | 370,000 compounds, 0.18% hits; in the data active means inhibition above about 11%;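 further: 0% = median of compound wells on plate and 100% = full blocker control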
ADAM10 inh – human ADAM10 inhibitors, primary screen, biochemical, QFRET, HTS; recombinant ADAM10, EDANS/DABCYL FRET peptide cleavage, 3 h; 370,000 compounds, 0.62% hits; inhibition, % at 7 µM; AID 720582, 2013;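 active means inhibition above a per-campaign cutoff equal to the mean of compounds falling between control-based bounds plus 3 SD, cut at about 20% in these data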;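 further: 0% = DMSO wells while the 100% control is not disclosed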
ADAM10 ctr – ADAM10 inhibitors, counter-screen for ADAM17 exosite inhibitor project, biochemical, FRET, human ADAM10; shares compounds with ADAM17 inh; recombinant ADAM10, EDANS/DABCYL FRET peptide cleavage, 3 h; inhibition, % at 6.95 µM; 2,900 compounds, 47% hits; AID 743256, 2014;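 active means mean inhibition over the triplicate runs exceeds the activity threshold set in the earlier primary screen, cut at about 20% in these data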;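 further: 0% = DMSO wells and 100% = marimastat wells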
ADAM17 confirm – ADAM17 inhibitors, hit retest, confirmation, biochemical, QFRET peptide cleavage; recombinant ADAM17, EDANS/DABCYL QFRET peptide cleavage; shares compounds with ADAM17 inh; inhibition, % at 6.95 µM; 2,900 compounds, 65% hits;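 active means mean inhibition across replicates above the hit cutoff set in the primary screen, cut at about 8.5% in these data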;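 further: 0% = DMSO wells and 100% = marimastat wells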
* marks the source's active call; other numbers are inactive results; i = inactive; . = no result shown. A selection: hits, their analogues and other compounds. The true share with any hit is near 3.4%.

SMILES	HGIII-sPLA2 inh	ADAM17 inh	proKLK7 act	PLC-gamma1 inh	PLC-beta3 inh	ADAM10 inh	ADAM10 ctr	ADAM17 confirm
COC(=O)c1nn(-c2ccccc2)c(Sc2ccc(Br)cc2)c1/C=N/O	0	11*	-1	1	2	4	11	4
Cc1ccc(OC[C@@H](O)CN2CCC(C(O)(c3ccccc3)c3ccccc3)CC2)cc1	-16	0	0	-1	0	-5	.	.
O=C(CSc1nc2cc(Cl)ccc2s1)c1cc2ccccc2o1	14	12*	0	-13	-30	17	5	5
COc1ccc(NS(=O)(=O)c2ccc(OC)c(NC(=O)CCC3CCCC3)c2)cc1	-31	12*	0	6	6	18	20	12*
COc1ccccc1CCNC(=O)c1cc(-c2ccncc2)nc2ccc(Br)cc12	3	-1	0	4	-1	-2	.	.
CC[C@@H]1C=C(C(=O)O)[C@H](c2ccc(Cl)cc2)N1S(=O)(=O)c1ccc(C)cc1	-4	8.6*	0	1	1	1	10	5
OC(c1ccc(Cl)c(Cl)c1)c1ncc(-c2ccc(Cl)cc2)[nH]1 (configuration not stated)	-10	7	0	1	1	11	.	.
O=[N+]([O-])c1ccc(O)c(/C=N/n2cnnc2)c1	3	9.2*	0	3	7	15	11	5
Cc1ccc(-c2cc(C(=O)Nc3ccc(S(=O)(=O)Nc4ncccn4)cc3)c3ccccc3n2)cc1	6	3	0	-4	-5	1	.	.
Clc1ccccc1Sc1cnc2ccccc2n1	15	8.8*	-1	8	-2	1	-6	0
Clc1ccc(CN2CCN(c3ncc(Cc4ccccc4)cn3)CC2)cc1	-7	7	0	1	-2	-2	.	.
O=c1[nH]c(Nc2ccc(F)cc2)cc2ccccc12	-2	-7	0	8	-19	-27	.	.
Cc1ccccc1NC(=O)Cc1nc(COC(=O)c2ccc(Cl)nc2)cs1	-20	8.7*	0	-5	-14	-10	7	5
CN1CCN(C(c2ccccn2)c2cc(Cl)c3cccnc3c2O)CC1 (configuration not stated)	10	18*	0	-19	-42	2	43*	45*
Cc1cccc(N2CCN(c3ccc(N4C(=O)CCCC4=O)cc3[N+](=O)[O-])CC2)c1C	-2	14*	0	1	3	2	10	8
CCc1ccc(NC(=O)COC(=O)/C=C/c2ccco2)cc1	-15	11*	0	-14	-22	5	2	4
COc1ccccc1N1CCN(C(=O)c2ccc3nc(-c4ccco4)c(-c4ccco4)nc3c2)CC1	-9	-8	-1	-183	-234	-47	.	.
Cc1ccc(-c2[nH]ncc2/C=N/n2c(COc3ccccc3)nc3ccccc3c2=O)cc1	-8	1	1	-1	0	2	.	.
Clc1cccc(OCCCCN2CCCCC2)c1	-3	-3	0	1	-3	-2	.	.
COc1ccc(CCNC(=O)c2cc(-c3ccco3)nc3ccccc23)cc1	10	9.5*	-1	-17	-54	16	i	-271
Cc1ccc(S(=O)(=O)N2C[C@H]3C(=O)C[C@@H](c4ccccc4)N(S(=O)(=O)c4ccccc4C)[C@H]3C[C@H]2c2ccccc2)cc1	-11	11*	-1	4	4	13	22*	9.9*
O=C(NCCO)C1(C(=O)C2CC2)CC(c2ccccc2C(F)(F)F)=NO1 (configuration not stated)	1	-1	0	-1	-1	-1	.	.
Cc1c(NC(=O)C2CCCN(S(=O)(=O)c3ccc(Br)s3)C2)c(=O)n(-c2ccccc2)n1C (configuration not stated)	0	1	1	-1	0	1	.	.
CC(=O)Nc1ccc(NC(=O)c2ccc(-c3ccccc3Cl)o2)cc1	-2	-2	0	-9	-15	3	.	.
O=C(CCn1nnc(-c2cccs2)n1)NCc1cccs1	2	0	0	1	0	-5	.	.
SMILES	HGIII-sPLA2 inh	ADAM17 inh	proKLK7 act	PLC-gamma1 inh	PLC-beta3 inh	ADAM10 inh	ADAM10 ctr	ADAM17 confirm
CO/N=C/NC(=O)NOCc1ncc(C(F)(F)F)cc1Cl	-13	5	0	4	5	1	.	.
Cc1ccc(NC(=O)CN2C(=O)NC(Cc3c[nH]c4ccccc34)C2=O)cc1S(=O)(=O)N1CCCCC1 (configuration not stated)	-121	11*	1	3	6	19	22*	14*
CC(C)COc1cccc(C(=O)Nc2ccc(S(=O)(=O)N3CCOCC3)cc2)c1	-19	9.1*	0	5	-2	14	27*	17*
O=C(C[n+]1ccccc1)Nc1nc2ccccc2s1	-9	9.4*	0	2	6	15	9	15*
COCC(C)n1c(C)cc(C(=O)CSc2nnc(Nc3ccccc3F)s2)c1C (configuration not stated)	-15	15*	1	6	2	15	1	2
COc1ccccc1/C=C/C1C(C(=O)OCC(C)C)=C(C)N=C2SCCC(=O)N21 (configuration not stated)	5	11*	-1	1	-7	15	20	12*
N#Cc1ccccc1NC(=O)COC(=O)c1cccs1	-1	-3	0	1	0	2	.	.

Source: PubChem BioAssay (The Scripps Research Institute Molecular Screening Center)
